Reference: the supplement of paper PMC4466140

Experiments:
Assay in all cases: SPOT peptide array binding signal intensity (averaged, normalized) (arbitrary units (background-subtracted, floor 0; scale differs between SH3 domains)); higher = stronger binding of the SH3 domain to the peptide
AgAbp1 = molecular target: AgAbp1
How it was run: (§1)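 To measure binding, SH3 domains from four yeast species were fused to GST, expressed in E. coli BL21(DE3) and purified on glutathione Sepharose. Each domain was incubated at 10 μg/ml overnight at 4°C on cellulose membranes with synthetic 15-mer peptides whose cysteines were replaced by serines. Anti-GST antibody, an HRP anti-mouse secondary and luminol were used for detection, and images were quantified with Genespotter. Reported binding signal is normalized, background-subtracted spot intensity averaged over replicates, in arbitrary units that differ between domains.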

AgBbc1 = molecular target: AgBbc1
How it was run: as §1

AgBem1-D1 = molecular target: AgBem1-D1
How it was run: as §1

AgBzz1-D1 = molecular target: AgBzz1-D1
How it was run: as §1

AgBzz1-D2 = molecular target: AgBzz1-D2
How it was run: as §1

AgCyk3 = molecular target: AgCyk3
How it was run: as §1

AgFus1 = molecular target: AgFus1
How it was run: as §1

AgHof1 = molecular target: AgHof1
How it was run: as §1

AgHse1 = molecular target: AgHse1
How it was run: as §1

AgLsb1 = molecular target: AgLsb1
How it was run: as §1

AgLsb4 = molecular target: AgLsb4
How it was run: as §1

AgMyo5 = molecular target: AgMyo5
How it was run: as §1

AgNbp2 = molecular target: AgNbp2
How it was run: as §1

AgRvs167 = molecular target: AgRvs167
How it was run: as §1

AgSho1 = molecular target: AgSho1
How it was run: as §1

AgSla1-D1-D2 = molecular target: AgSla1-D1-D2
How it was run: as §1

AgSla1-D3 = molecular target: AgSla1-D3
How it was run: as §1

CaAbp1-D1 = molecular target: CaAbp1-D1
How it was run: as §1

CaAbp1-D2 = molecular target: CaAbp1-D2
How it was run: as §1

CaBbc1 = molecular target: CaBbc1
How it was run: as §1

CaBem1-D1 = molecular target: CaBem1-D1
How it was run: as §1

CaBzz1-D1 = molecular target: CaBzz1-D1
How it was run: as §1

CaBzz1-D2 = molecular target: CaBzz1-D2
How it was run: as §1

CaCyk3 = molecular target: CaCyk3
How it was run: as §1

CaFus1 = molecular target: CaFus1
How it was run: as §1

CaHof1 = molecular target: CaHof1
How it was run: as §1

CaHse1 = molecular target: CaHse1
How it was run: as §1

CaLsb1 = molecular target: CaLsb1
How it was run: as §1

CaLsb4 = molecular target: CaLsb4
How it was run: as §1

CaMyo5 = molecular target: CaMyo5
How it was run: as §1

CaNbp2 = molecular target: CaNbp2
How it was run: as §1

CaRvs167 = molecular target: CaRvs167
How it was run: as §1

CaRvs167-3 = molecular target: CaRvs167-3
How it was run: as §1

CaSho1 = molecular target: CaSho1
How it was run: as §1

CaSla1-D1-D2 = molecular target: CaSla1-D1-D2
How it was run: as §1

CaSla1-D3 = molecular target: CaSla1-D3
How it was run: as §1

ScAbp1 = molecular target: ScAbp1
How it was run: as §1

ScBbc1 = molecular target: ScBbc1
How it was run: as §1

ScBem1-D1 = molecular target: ScBem1-D1
How it was run: as §1

ScBzz1-D1 = molecular target: ScBzz1-D1
How it was run: as §1

ScBzz1-D2 = molecular target: ScBzz1-D2
How it was run: as §1

ScCyk3 = molecular target: ScCyk3
How it was run: as §1

ScFus1 = molecular target: ScFus1
How it was run: as §1

ScHof1 = molecular target: ScHof1
How it was run: as §1

ScHse1 = molecular target: ScHse1
How it was run: as §1

ScLsb1 = molecular target: ScLsb1
How it was run: as §1

ScLsb2 = molecular target: ScLsb2
How it was run: as §1

ScLsb3 = molecular target: ScLsb3
How it was run: as §1

ScLsb4 = molecular target: ScLsb4
How it was run: as §1

ScMyo3 = molecular target: ScMyo3
How it was run: as §1

ScMyo5 = molecular target: ScMyo5
How it was run: as §1

ScNbp2 = molecular target: ScNbp2
How it was run: as §1

ScPex13 = molecular target: ScPex13
How it was run: as §1

ScRvs167 = molecular target: ScRvs167
How it was run: as §1

ScSho1 = molecular target: ScSho1
How it was run: as §1

ScSla1-D1-D2 = molecular target: ScSla1-D1-D2
How it was run: as §1

ScSla1-D3 = molecular target: ScSla1-D3
How it was run: as §1

SpAbp1-D1 = molecular target: SpAbp1-D1
How it was run: as §1

SpBbc1 = molecular target: SpBbc1
How it was run: as §1

SpBzz1-D1 = molecular target: SpBzz1-D1
How it was run: as §1

SpBzz1-D2 = molecular target: SpBzz1-D2
How it was run: as §1

SpCyk3 = molecular target: SpCyk3
How it was run: as §1

SpHof1 = molecular target: SpHof1
How it was run: as §1

SpHof1-2 = molecular target: SpHof1-2
How it was run: as §1

SpHof1-3 = molecular target: SpHof1-3
How it was run: as §1

SpHse1 = molecular target: SpHse1
How it was run: as §1

SpLsb1 = molecular target: SpLsb1
How it was run: as §1

SpLsb4 = molecular target: SpLsb4
How it was run: as §1

SpMyo1 = molecular target: SpMyo1
How it was run: as §1

SpNbp2 = molecular target: SpNbp2
How it was run: as §1

SpPex13 = molecular target: SpPex13
How it was run: as §1

SpRvs167 = molecular target: SpRvs167
How it was run: as §1

SpSla1-D1-D2 = molecular target: SpSla1-D1-D2
How it was run: as §1

SpSla1-D3 = molecular target: SpSla1-D3
How it was run: as §1

Q: What does the source list for LRIKRKPVQTFFEFI?
A: SPOT peptide array binding signal intensity (AgAbp1): 76; SPOT peptide array binding signal intensity (AgBbc1): 24.2; SPOT peptide array binding signal intensity (AgBem1-D1): 212; SPOT peptide array binding signal intensity (AgBzz1-D1): 109; SPOT peptide array binding signal intensity (AgBzz1-D2): 42; SPOT peptide array binding signal intensity (AgCyk3): 4; SPOT peptide array binding signal intensity (AgFus1): 398; SPOT peptide array binding signal intensity (AgHof1): 19.5; SPOT peptide array binding signal intensity (AgHse1): 960; SPOT peptide array binding signal intensity (AgLsb1): 1; SPOT peptide array binding signal intensity (AgLsb4): 136; SPOT peptide array binding signal intensity (AgMyo5): 0.5; SPOT peptide array binding signal intensity (AgNbp2): 72; SPOT peptide array binding signal intensity (AgRvs167): 4.33; SPOT peptide array binding signal intensity (AgSho1): 49; SPOT peptide array binding signal intensity (AgSla1-D1-D2): 432; SPOT peptide array binding signal intensity (AgSla1-D3): 10.5; SPOT peptide array binding signal intensity (CaAbp1-D1): 816; SPOT peptide array binding signal intensity (CaAbp1-D2): 948; SPOT peptide array binding signal intensity (CaBbc1): 91.2; SPOT peptide array binding signal intensity (CaBem1-D1): 16; SPOT peptide array binding signal intensity (CaBzz1-D1): 107; SPOT peptide array binding signal intensity (CaBzz1-D2): 59.2; SPOT peptide array binding signal intensity (CaCyk3): 18; SPOT peptide array binding signal intensity (CaFus1): 1010; SPOT peptide array binding signal intensity (CaHof1): ≤ 0; SPOT peptide array binding signal intensity (CaHse1): 15; SPOT peptide array binding signal intensity (CaLsb1): 0.5; SPOT peptide array binding signal intensity (CaLsb4): 59; SPOT peptide array binding signal intensity (CaMyo5): 14; SPOT peptide array binding signal intensity (CaNbp2): 468; SPOT peptide array binding signal intensity (CaRvs167): 16.5; SPOT peptide array binding signal intensity (CaRvs167-3): 843; SPOT peptide array binding signal intensity (CaSho1): 1260; SPOT peptide array binding signal intensity (CaSla1-D1-D2): 37; SPOT peptide array binding signal intensity (CaSla1-D3): 37; SPOT peptide array binding signal intensity (ScAbp1): 355; SPOT peptide array binding signal intensity (ScBbc1): 6.75; SPOT peptide array binding signal intensity (ScBem1-D1): 57; SPOT peptide array binding signal intensity (ScBzz1-D1): 39.5; SPOT peptide array binding signal intensity (ScBzz1-D2): 49.5; SPOT peptide array binding signal intensity (ScCyk3): 138; SPOT peptide array binding signal intensity (ScFus1): 651; SPOT peptide array binding signal intensity (ScHof1): 5.5; SPOT peptide array binding signal intensity (ScHse1): 1800; SPOT peptide array binding signal intensity (ScLsb1): 21.2; SPOT peptide array binding signal intensity (ScLsb2): 5.5; SPOT peptide array binding signal intensity (ScLsb3): 156; SPOT peptide array binding signal intensity (ScLsb4): 23; SPOT peptide array binding signal intensity (ScMyo3): 7; SPOT peptide array binding signal intensity (ScMyo5): 1.75; SPOT peptide array binding signal intensity (ScNbp2): 150; SPOT peptide array binding signal intensity (ScPex13): 18; SPOT peptide array binding signal intensity (ScRvs167): 24.2; SPOT peptide array binding signal intensity (ScSho1): 718; SPOT peptide array binding signal intensity (ScSla1-D1-D2): 220; SPOT peptide array binding signal intensity (ScSla1-D3): 14; SPOT peptide array binding signal intensity (SpAbp1-D1): 228; SPOT peptide array binding signal intensity (SpBbc1): 5; SPOT peptide array binding signal intensity (SpBzz1-D1): 128; SPOT peptide array binding signal intensity (SpBzz1-D2): 0.5; SPOT peptide array binding signal intensity (SpCyk3): 2; SPOT peptide array binding signal intensity (SpHof1): 436; SPOT peptide array binding signal intensity (SpHof1-2): 14; SPOT peptide array binding signal intensity (SpHof1-3): 784; SPOT peptide array binding signal intensity (SpHse1): 686; SPOT peptide array binding signal intensity (SpLsb1): 4.25; SPOT peptide array binding signal intensity (SpLsb4): 100; SPOT peptide array binding signal intensity (SpMyo1): 4.5; SPOT peptide array binding signal intensity (SpNbp2): 370; SPOT peptide array binding signal intensity (SpPex13): 23.5; SPOT peptide array binding signal intensity (SpRvs167): 32.5; SPOT peptide array binding signal intensity (SpSla1-D1-D2): ≤ 0; SPOT peptide array binding signal intensity (SpSla1-D3): 37
